Compound activity as filed in PubChem BioAssay.
IL1B secr inh = blocks inflammasome-driven IL-1 beta release; THP-1 LPS/ATP IL-1B secretion, AlphaLISA, 16 h; stronger effect = lower value; activity change, % at 57.5 µM; 4.7% of 360,000 active; AID 743279; in the data active = activity change below about -50%; inconclusive = mostly about -30% to -49%
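THP-1 cells pretreated 1 hr with compounds (up to 57.5 uM final), then stimulated with LPS (250 ng/mL final) plus ATP (1.25 mM final); secreted IL-1B measured by AlphaLISA after 16 hr, decreased signal indicating inhibition.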
DT40 TDP1 no CPT = qHTS for Inhibitors of human tyrosyl-DNA phosphodiesterase 1 (TDP1): qHTS in cells in absence of CPT | DT40 Tdp1-/- hTDP1 cells, no CPT, ATP luminescence, 48 h | Potency, µM (doses to about 46.2 µM), for the others: at the highest dose activity change, negative = growth inhibition, actives largely listed as inhibitors | 15% of 420,000 active | AID 686978, 2013; also: potency is read from the fitted curve at half-maximal effect; nearly all actives have a fitted effect of over 55% in size
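Growth of hTDP1-complemented DT40 Tdp1-knockout cells is measured by ATP luminescence after at least 48 hr compound exposure at 37 °C, with DMSO substituting for the 20 nM CPT used in the parallel screen.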
RORgamma inh = inhibitors of mouse ROR gamma transcriptional activity; P51450; Drosophila S2 Gal4-RORgamma UAS-luciferase reporter, 20 h; Potency, µM (series often up to 53.6 µM), inactives show at the highest dose activity change, negative = inhibition, most hits filed as inhibitors; 5.4% of 310,000 active; AID 2551; also: potency is read from the fitted curve at half-maximal effect; nearly all actives have a fitted effect of over 60% in size
Target sequence (P51450 whole entry, looked up, the tested form may be a part): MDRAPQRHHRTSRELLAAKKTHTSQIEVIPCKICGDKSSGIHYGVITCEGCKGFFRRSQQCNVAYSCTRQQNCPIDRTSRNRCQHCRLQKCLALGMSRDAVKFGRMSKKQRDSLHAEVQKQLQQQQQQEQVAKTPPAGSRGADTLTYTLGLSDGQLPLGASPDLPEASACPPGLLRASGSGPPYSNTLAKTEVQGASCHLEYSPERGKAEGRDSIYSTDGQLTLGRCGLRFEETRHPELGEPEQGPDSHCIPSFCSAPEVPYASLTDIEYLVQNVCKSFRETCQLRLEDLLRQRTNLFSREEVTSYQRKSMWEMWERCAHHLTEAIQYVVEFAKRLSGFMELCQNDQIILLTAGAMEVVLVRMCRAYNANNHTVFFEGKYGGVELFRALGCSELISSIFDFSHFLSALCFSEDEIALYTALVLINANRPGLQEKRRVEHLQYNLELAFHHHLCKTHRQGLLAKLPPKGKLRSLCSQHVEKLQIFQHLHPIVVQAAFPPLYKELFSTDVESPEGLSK
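Drosophila Schneider cells stably carrying a metallothionein-driven Gal4 DBD–ROR gamma fusion and a UAS-Photinus luciferase reporter were exposed to compound for 1 hr, then induced with copper sulfate (700 uM final) for 20 hr at ambient temperature before luminescence reading.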
Gal4-VP16 FLuc = Gal4-VP16 reporter inhibition counter-screen. AID 2546. Potency, µM (top dose mostly 53.6 µM), for inactives: at the top dose activity, negative = inhibition, most hits filed as inhibitors. Drosophila S2 Gal4-VP16 UAS-luciferase, luminescence, 20 h. 3.5% of 310,000 active;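 also: Gal4-VP16 expression switched on by copper sulfate through the metallothionein promoter; potency is read from the fitted curve at half-maximal effect; nearly all actives have a fitted effect of over 50% in size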
ELG1 repair inh = ELG1-dependent DNA repair inhibition | HEK293T ELG1-luciferase reporter, luminescence, 16 h; DNA damage induced by 5-fluorouridine | 2.3% of 330,000 active | Potency, µM (highest dose often 46.1 µM), for the others: at the highest dose activity change, negative = inhibition, usual class: inhibitors; also: potency is read from the fitted curve at half-maximal effect; nearly all actives have a fitted effect of over 55% in size
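Overnight (16 hr) co-exposure of 2,000 cells/well to 5-fluorouridine and compound at 37 °C preceded detection. Luciferase was quantified via ONE-Glo luminescence; loss of signal denotes inhibition.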
TDP1 cell CPT = growth inhibition of DT40 Tdp1-/-;hTDP1 cells with camptothecin (screen for TDP1 inhibitors). chicken DT40 Tdp1-/-;hTDP1 cells + 20 nM CPT, ATP luminescence, 48 h. AID 686979. Potency, µM (highest dose often 46.2 µM), without a hit: top-dose activity change, negative = growth inhibition, hits mostly inhibitors. 12% of 420,000 active; also: potency is read from the fitted curve at half-maximal effect; nearly all actives have a fitted effect of over 55% in size
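Chicken DT40 Tdp1-/- cells stably complemented with human TDP1 were seeded at 400 cells/well in medium containing 20 nM camptothecin, exposed to pin-transferred compounds, and grown at 37 °C for at least 48 hr. Viability was read as ATP luminescence.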
Starred values were filed as active, the others as inactive; ? = inconclusive; · = not tested or not shown; [ ] = another dose, or the depositor's remark. Shown are actives, neighbours in structure and some others; about 21% of the full set was active somewhere. Unless noted, calls follow the shape of the dose curve; as a rule, active = well fitted curve in the direction sought with a large enough effect; inconclusive = small, poorly fitted or top-dose-only effect, or another doubt; inactive = no such curve, though single readings can be large; an effect the other way counts as inactive or inconclusive. % is scaled to controls: 0 for no effect and ±100 for the full control effect.

SMILES | IL1B secr inh | DT40 TDP1 no CPT | RORgamma inh | Gal4-VP16 FLuc | ELG1 repair inh | TDP1 cell CPT
O=C(O)CCCN1C(=O)c2cccc3cccc(c23)C1=O | -13 | -12% | 11% | 6% | ? | 7%
CCCCCSc1nnc2c(n1)OC(c1ccc(C)s1)N(C(C)=O)c1ccccc1-2 (stereo not drawn) | · | 8.2µM* | · | · | · | 18µM*
O=C(Nc1ccc(F)cc1F)c1ccc(-n2cccn2)nc1 | 16 | ? | 33% | -14% | ? | ?
COc1ccccc1NC(=S)NC(=O)Cc1ccccc1 | 22 | -15% | · | · | · | 15%
O=C(c1cc(C2CC2)nn1-c1ccccc1)N1CCN(S(=O)(=O)c2ccccc2F)CC1 | 7 | -4% | · | · | · | 3%
CCN1C(=NCc2cccc(C(F)(F)F)c2)N[C@@H](c2cccc(C(F)(F)F)c2)C(C(=O)OC)=C1C | · | 5µM* | · | · | · | 4.5µM*
CC(=O)c1cccc(-c2ccnc3c2CC(C(=O)NCc2ccccc2)O3)c1 (stereo not drawn) | 50 | 0.65µM* | · | · | · | 0.73µM*
Cc1ccc(NS(=O)(=O)c2cc3c4c(cccc4c2)C(=O)NC3=O)cc1C | -20 | 8.2µM* | ? | ? | 16µM* | 6.5µM*
Nc1ccc(S(=O)(=O)Nc2nccc(/C=C/c3ccc([N+](=O)[O-])cc3)n2)cc1 | ? | -5% | -13% | -13% | ? | -17%
O=C(NCC1CCCN(C(=O)c2cccnc2)C1)c1ccc(-c2ccccc2)cc1 (stereo not drawn) | 6 | 23µM* | 7% | 4% | 3% | ?
COc1ccc(CCNC(=O)c2ccc(CNc3c(N4CCOCC4)c(=O)c3=O)cc2)cc1OC | -8 | -14% | 1% | 5% | 2% | 16%
CCc1ccc2oc(C(=O)Nc3ccccc3C(=O)OC)cc(=O)c2c1 | · | ? | · | · | · | -12%
CCNc1ccc(-c2nc(-c3ccco3)no2)cc1[N+](=O)[O-] | · | -11% | · | · | · | -6%
Oc1nc(Nc2ccc(F)cc2)sc1/C=C1\C=Nc2ccccc21 | -78* | -30% | ? | -1% | ? | ?
CC(C)C[C@H]1CN=C(Nc2ccccc2)N1CC1CCC1 | -11 | ? | -17% | 0% | -15% | ?
COc1ccc(NC(=O)c2cnn(-c3ccc(C)cc3)c2-n2cccc2)cc1Cl | · | ? | · | · | · | -23%
Cc1cc(=O)[nH]c(N/N=C/c2ccc(-c3ccc(F)cc3)o2)n1 | 14 | 13µM* | -45% | -4% | ? | 9.2µM*
COCCn1c(C)cc(O)c(C(c2cccc(F)c2)N2CCN(c3ccccc3)CC2)c1=O (stereo not drawn) | · | 5% | · | · | · | -5%
CN(C)CCCn1c(SCC(=O)N2c3ccccc3Sc3ccccc32)nc2ccccc2c1=O | -102* | 23µM* | -114% | ? | ? | ?
CCCc1cc2c(=O)c(-c3ccc4c(c3)OCCO4)coc2cc1OC(=O)c1ccco1 | 1 | ? | 3% | ? | ? | ?
O=C(Nc1nnc(-c2ccccn2)o1)c1ccc(Br)cc1 | 21 | 18µM* | 0.63µM* | 0.63µM* | 25% | ?
CS(=O)(=O)N1CCC[C@@]2(CCN(Cc3ccc(C#N)cc3)C2)C1 | · | -8% | 5% | 4% | · | 5%
N#C/C(=C(/O)c1ccc(Br)s1)c1nc2ccccc2[nH]1 | 18 | 7.3µM* | 1µM* | 0% | ? | 4.6µM*
O=[N+]([O-])c1cccnc1N1CCC(c2cc(-c3ccc(Cl)cc3Cl)n[nH]2)CC1 | 0 | 21µM* | 13% | ? | ? | 18µM*
